Results taken from PubChem BioAssay (NCATS).
Inconclusive results are not listed. The source made the active and inactive calls. Unless noted, calls follow the shape of the dose curve; as a rule, active = well fitted curve in either direction with a large enough effect (not every such curve was filed as active); inconclusive = small, poorly fitted or top-dose-only effect, or another doubt; inactive = flat fitted curve, though single readings scatter.

What was measured:
[1] = AP1 Signaling Pathway (AID 357); conditions: ME-180 AP-1-bla reporter, EGF-induced, beta-lactamase ratio, 5 h; at 7.69 µM (top of the series) unless noted;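 also: ME-180 reporter cells stimulated with EGF at its EC50 level; % is scaled to controls: 0 for no effect and ±100 for the full control effect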
How it was run: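 Read-out was the 460nm/530nm emission ratio (excitation 405nm) after CCF4 loading for 2.5 hours at room temperature. Cells carried an AP-1-driven beta-lactamase reporter, were stimulated with EC50 EGF plus compound for 5 hours, and AC50 values came from titrations.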

[2] = target: Cytochrome P450 1A2 (Homo sapiens) (UniProt P05177); experiment: p450-cyp1a2 (AID 410; calls by dose curve; also: potency is read from the fitted curve at half-maximal effect;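 as to activity change, negative = inhibition: -100% = full effect of reference inhibitor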)
How it was run: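 Luminescent demethylation readout: Luciferin-ME (100uM, equal to Km) turned over by 20nM CYP1A2 for 60 min at room temperature after NADPH regeneration addition, following 10 min compound preincubation. Normalization used 57 uM furafylline as full inhibition.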

[3] = NFAT Signaling Pathway (AID 444); conditions: Jurkat NFAT-bla M1, carbachol, beta-lactamase ratio, 5 h; at 7.69 µM (top of the series) unless noted;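 also: carbachol stimulus at about its EC50 of 1 µM final; % is scaled to controls: 0 for no effect and ±100 for the full control effect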
How it was run: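 Jurkat cells carrying an NFAT-driven β-lactamase reporter and co-transfected muscarinic M1 receptor were treated with compound plus carbachol (1 uM final, an EC50 level) for 5 h at 37 °C. CCF4 loading followed for 1 h at RT; 460/530 nm ratio gave %activity.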

[4] = Stat Signaling Pathway (AID 446); conditions: ME-180 (cervical carcinoma) SIE beta-lactamase reporter, IL-6 stimulated, 5 h; at 7.69 µM (top of the series) unless noted;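 also: ME-180 cervical cancer cells given 40 pM IL-6 alongside compound; SIE-controlled beta-lactamase reporter measured as 460/530 nm FRET emission ratio; % is scaled to controls: 0 for no effect and ±100 for the full control effect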
How it was run: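 Normalization used AC90 stimulation (300 pM IL-6) and AC90 inhibition (125 nM pan-JAK inhibitor at 40 pM IL-6). The underlying signal is SIE-driven beta-lactamase in ME-180 cells after 5 h IL-6 exposure with compound.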

[5] = target: Glucocorticoid receptor (Homo sapiens) (UniProt P04150); experiment: GR-GFP Redistribution (AID 450;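 active = compounds whose dose series gives a full or clear partial fitted curve of increased nuclear translocation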; also: potency is read from the fitted curve at half-maximal effect); conditions: U2OS GR-GFP nuclear translocation, laser cytometry, 2 h
[6] = target: Glucocorticoid receptor (Homo sapiens) (UniProt P04150); experiment: GR-EFC Redistribution (AID 451; calls by dose curve; also: potency is read from the fitted curve at half-maximal effect); conditions: CHO-K1 GR-EFC translocation, beta-gal luminescence, 2 h
How it was run: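 CHO-K1 cells stably expressing nuclear-localized β-gal enzyme acceptor and GR fused C-terminally to the enzyme donor fragment; ligand-driven nuclear translocation restores β-gal by complementation. Compounds titrated up to 46 uM final, 2 h at 37 °C; luminescence read.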

[7] = target: Mitogen-activated protein kinase 10 (Mus musculus) (UniProt Q61831); experiment: JNK3 AlphaScreen Assay (AID 530);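 also: kinase came from lysate of stimulated human HepG2 cells; signal reports phosphorylation of biotinylated GST-cJun 1-79 at Ser73 with 10 µM ATP; % is scaled to controls: 0 for no effect and ±100 for the full control effect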
How it was run: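 Phosphorylation of biotinylated GST-cJun(1-79) at Ser73 is measured by AlphaScreen proximity luminescence. Enzyme is JNK3 in HepG2 lysates activated with interleukin-1beta and tumor necrosis factor alpha; ATP is 10 uM final.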

[8] = target: 3',5'-cyclic-AMP phosphodiesterase 4B (Homo sapiens) (UniProt Q07343); experiment: qHTS Assay for Inhibitors of PDE-IV (AID 607; active = well fitted activation curve with a large enough effect in the main read-out, with a control signal flat, not every such curve was filed as active; also: % of control where 0% means no effect)
How it was run: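 HEK293 ACTOne cells with CNG channel (1000/well), endogenous PDE4; membrane potential dye, compounds up to 22.9 uM final. Fluorescence Ex 535/Em 590; RO 20-1724 (100 uM final) as reference.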

[9] = target: Guanine nucleotide-binding protein G(i) subunit alpha-1 (Homo sapiens) (UniProt P63096); experiment: qHTS Assay for Inhibitors of RGS12 GoLoco Motif Activity (Green Fluorophore) (AID 879; active = well fitted curve in the direction sought with a large enough effect; an effect the other way counts as inactive or inconclusive;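 also: 0% = labeled peptide with Gαi1 and full inhibition = labeled peptide alone without protein; negative values mean loss of peptide binding seen as reduced polarization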)
How it was run: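 A drop in FITC polarization marked displacement of the FITC-tagged RGS12 GoLoco peptide (10 nM) from Gαi1 (50 nM). Compounds were incubated 10 min at room temperature in Tris pH 7.5 buffer containing 150 mM NaCl, 0.1 mM GDP and 0.05% NP40; unlabeled peptide titration served as control.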

[10] = qHTS Assay for Identification of Small Molecule Agonists for Thrombopoietin (TPO) Signaling Pathway (AID 917; active = well fitted curve in the direction sought with a large enough effect; an effect the other way counts as inactive or inconclusive; also: % is scaled to controls: 0 for no effect and ±100 for the full control effect)
How it was run: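 Quantitative HTS for pathway activators: compounds were pin-transferred onto IL-3-starved Ba/F3 cells expressing human TPO receptor, TPO was added at its EC50 (26 pM final), and after 24 hrs at 37 C reporter luciferase was measured.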

[11] = target: Pyruvate kinase (Leishmania mexicana) (UniProt Q27686); experiment: qHTS Validation Assay for Inhibitors of Leishmania Mexicana Pyruvate Kinase (AID 945; active = well fitted curve in the direction sought with a large enough effect; an effect the other way counts as inactive or inconclusive;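 also: 0% = DMSO only neutral control wells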)
How it was run: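 Compounds are tested as eight-point concentration series. Reactions contain 0.2 nM LmPYK E451W, 0.5 mM PEP, 0.1 mM ADP, 7 mM MgCl2 and 50 mM KCl at pH 7.2, run 1 h at room temperature, then read by PKLight luminescence.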

[12] = target: Pyruvate kinase PKM (Homo sapiens) (UniProt P14618); experiment: qHTS Assay for Activators of Human Muscle Pyruvate Kinase (AID 954; active = well fitted curve in the direction sought with a large enough effect, not every such curve was filed as active;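 also: 0% = uninhibited enzyme and -100% = no enzyme or full thiadiazolimine inhibition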)
How it was run: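 Compound pinned into substrate mix (0.5 mM PEP, 0.1 mM ADP), then 0.1 nM PKM2 added; 1 h, RT. Stop/detection luciferase reagent added, luminescence read. Normalized to no-inhibition and no-enzyme or reference-inhibitor controls.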

[13] = target: Alpha-galactosidase A (Homo sapiens) (UniProt P06280); experiment: Counterscreen for Glucocerebrosidase Inhibitors: qHTS Assay for Human alpha-Galactosidase at pH 4.5 (AID 992; active = well fitted curve in the direction sought with a large enough effect; an effect the other way counts as inactive or inconclusive; also: 0% is about no effect)
How it was run: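 Steps: enzyme (2 nM final), then compound across 0.7 nM to 77 uM, then 80 uM fluorogenic galactopyranoside substrate; incubate 20 min at room temperature; quench at pH 10; measure fluorescence at 365/440 nm.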

[14] = target: alpha-glucosidase (Oryza sativa, rice) (UniProt Q653V4); experiment: Counterscreen for Glucocerebrosidase Inhibitors: qHTS Assay for Rice alpha-Glucosidase at pH 5.0 (AID 997; active = well fitted curve in the direction sought with a large enough effect; an effect the other way counts as inactive or inconclusive;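 also: 0% = full activity with enzyme and -100% = basal without enzyme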)
How it was run: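 Endpoint fluorogenic assay at pH 5.0: compounds (0.7 nM to 77 uM) titrated against 4 nM rice enzyme and 400 uM 4-MU-alpha-glucoside for 20 min at room temperature; NaOH/glycine stop, read ex 365/em 440 nm, Hill-fitted AC50.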

[15] = target: Cytochrome P450 3A4 (Homo sapiens) (UniProt P08684); experiment: qHTS Assay for Activators of Cytochrome P450 3A4 (AID 885; active = well fitted curve in the direction sought with a large enough effect; an effect the other way counts as inactive or inconclusive; also: nearly all actives have a fitted effect of over 65% in size; also: potency is read from the fitted curve at half-maximal effect)
How it was run: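 Human CYP3A4 dealkylates Luciferin-PPXE to luciferin, which luciferase detection converts to light. Substrate was at its KM (25uM), buffer 200mM KPO4, reaction 60 min at RT.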

[16] = target: Cytochrome P450 2D6 (Homo sapiens) (UniProt P10635); experiment: qHTS Assay for Inhibitors and Substrates of Cytochrome P450 2D6 (AID 891; active = well fitted curve in the direction sought with a large enough effect; an effect the other way counts as inactive or inconclusive;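 also: luciferin methyl ether substrate demethylated by CYP2D6 with NADPH regeneration; % is scaled to controls: 0 for no effect and ±100 for the full control effect; nearly all actives have a fitted effect of over 60% in size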)
How it was run: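 Luminescent read-out of luciferin formed by 5 nM human CYP2D6 demethylating 30 uM Luciferin-ME EGE (Km level) over 60 min at room temperature after NADPH regeneration addition. Data normalized to full inhibition by 1.43 uM quinidine.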

[17] = target: Cytochrome P450 2C19 (Homo sapiens) (UniProt P33261); experiment: qHTS Assay for Inhibitors and Substrates of Cytochrome P450 2C19 (AID 899; active = well fitted curve in the direction sought with a large enough effect; an effect the other way counts as inactive or inconclusive; also: % is scaled to controls: 0 for no effect and ±100 for the full control effect; nearly all actives have a fitted effect of over 60% in size)
How it was run: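 In 50mM KPO4, the reaction held 5nM enzyme and KM-level (10uM) Luciferin-H EGE; it ran 60 min at 37C after NADPH regeneration and a 10 min compound preincubation. Luminescence values were scaled to 57uM ketoconazole as complete inhibition.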

[18] = target: Muscarinic acetylcholine receptor M1 (Rattus norvegicus) (UniProt P08482); experiment: qHTS Assay for Antagonists of Acetylcholine Muscarinic M1 Receptor: Measurement of IP-One Response (AID 944; active = well fitted curve in the direction sought with a large enough effect; an effect the other way counts as inactive or inconclusive; also: nearly all actives have a fitted effect of over 75% in size)
How it was run: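 IP1 accumulation measured via TR-FRET between d2-IP1 and Eu-cryptate anti-IP1 antibody after carbachol (200 nM, EC80) stimulation for 30 min; rat M1-transfected CHO cells received compound 10 min before agonist.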

[19] = qHTS Assay for Identification of Small Molecule Antagonists for NFkB Signaling Pathway (AID 895; active = well fitted inhibition curve with a large enough effect in the signal ratio, with a control signal flat, not every such curve was filed as active; the % refers to the signal ratio; also: % is scaled to controls: 0 for no effect and ±100 for the full control effect)
How it was run: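 NFkB-bla ME-180 cervical carcinoma cells with beta-lactamase reporter under NFkB response element; compounds added, then TNF alpha at 10 pM final (EC50), 5 h at 37 C. LiveBLAzer substrate 2 h, room temperature; emission 460/530 nm at 405 nm excitation.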

[20] = target: Muscarinic acetylcholine receptor M1 (Rattus norvegicus) (UniProt P08482); experiment: qHTS Assay for Antagonists of Acetylcholine Muscarinic M1 Receptor: Kinetic Measurement of Intracellular Calcium Response (AID 943; active = well fitted curve in the direction sought with a large enough effect; an effect the other way counts as inactive or inconclusive;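 also: Fluo-4 calcium signal as peak divided by basal fluorescence over 4 min; nearly all actives have a fitted effect of over 75% in size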)
How it was run: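 Antagonism measured as reduction of carbachol-evoked (EC80, 100 nM final) calcium flux in rat M1-CHO cells after 10 min compound exposure. Fluo-4 signal read kinetically; ratio of maximal to basal fluorescence.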

3',5'-cyclic-AMP phosphodiesterase 4B (Homo sapiens), sequence (Q07343 whole entry, looked up): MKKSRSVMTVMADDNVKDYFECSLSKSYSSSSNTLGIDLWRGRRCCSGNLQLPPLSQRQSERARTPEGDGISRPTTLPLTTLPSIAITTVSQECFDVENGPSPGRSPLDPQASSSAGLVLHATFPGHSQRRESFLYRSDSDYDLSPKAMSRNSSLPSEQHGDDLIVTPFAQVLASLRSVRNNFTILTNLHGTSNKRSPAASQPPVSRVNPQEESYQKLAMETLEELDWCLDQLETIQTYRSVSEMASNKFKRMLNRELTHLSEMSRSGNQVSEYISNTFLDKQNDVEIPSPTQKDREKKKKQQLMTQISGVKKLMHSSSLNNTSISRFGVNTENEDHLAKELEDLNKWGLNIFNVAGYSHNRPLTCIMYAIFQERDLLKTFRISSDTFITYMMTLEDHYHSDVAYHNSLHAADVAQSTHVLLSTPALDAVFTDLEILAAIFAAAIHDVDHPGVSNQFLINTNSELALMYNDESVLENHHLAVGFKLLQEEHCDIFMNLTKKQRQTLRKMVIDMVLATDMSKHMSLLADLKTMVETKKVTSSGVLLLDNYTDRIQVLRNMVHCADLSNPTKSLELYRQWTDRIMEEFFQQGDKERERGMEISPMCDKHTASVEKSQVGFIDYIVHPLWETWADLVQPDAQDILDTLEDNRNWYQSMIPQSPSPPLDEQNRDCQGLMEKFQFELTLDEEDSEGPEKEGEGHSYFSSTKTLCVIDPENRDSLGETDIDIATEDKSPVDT
Alpha-galactosidase A (Homo sapiens), sequence (P06280 whole entry, looked up): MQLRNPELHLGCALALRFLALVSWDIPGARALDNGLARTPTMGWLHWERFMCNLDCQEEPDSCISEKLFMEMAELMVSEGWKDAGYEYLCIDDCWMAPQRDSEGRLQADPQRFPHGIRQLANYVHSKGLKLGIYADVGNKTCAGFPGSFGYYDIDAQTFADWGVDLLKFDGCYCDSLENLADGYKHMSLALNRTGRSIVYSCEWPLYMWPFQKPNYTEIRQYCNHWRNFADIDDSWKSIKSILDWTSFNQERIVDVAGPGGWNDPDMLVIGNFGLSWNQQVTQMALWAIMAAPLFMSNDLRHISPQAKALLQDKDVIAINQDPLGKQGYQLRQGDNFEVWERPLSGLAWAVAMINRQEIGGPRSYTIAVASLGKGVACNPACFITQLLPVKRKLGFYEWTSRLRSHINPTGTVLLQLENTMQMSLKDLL
Pyruvate kinase (Leishmania mexicana), sequence (Q27686 2-499 E452W): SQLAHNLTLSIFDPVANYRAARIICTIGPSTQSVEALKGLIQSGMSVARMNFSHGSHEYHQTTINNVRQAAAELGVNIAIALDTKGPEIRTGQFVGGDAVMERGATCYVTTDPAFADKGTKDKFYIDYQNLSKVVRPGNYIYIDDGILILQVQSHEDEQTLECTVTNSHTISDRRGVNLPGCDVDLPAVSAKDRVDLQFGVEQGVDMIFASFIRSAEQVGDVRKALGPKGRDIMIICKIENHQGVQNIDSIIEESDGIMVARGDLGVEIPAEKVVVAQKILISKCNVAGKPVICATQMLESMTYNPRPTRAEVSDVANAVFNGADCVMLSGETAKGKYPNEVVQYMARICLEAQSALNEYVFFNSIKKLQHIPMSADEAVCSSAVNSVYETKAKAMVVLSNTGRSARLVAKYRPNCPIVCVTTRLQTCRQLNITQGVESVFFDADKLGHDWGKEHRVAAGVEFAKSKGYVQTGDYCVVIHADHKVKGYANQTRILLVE
Cytochrome P450 1A2 (Homo sapiens), sequence (P05177 whole entry, looked up): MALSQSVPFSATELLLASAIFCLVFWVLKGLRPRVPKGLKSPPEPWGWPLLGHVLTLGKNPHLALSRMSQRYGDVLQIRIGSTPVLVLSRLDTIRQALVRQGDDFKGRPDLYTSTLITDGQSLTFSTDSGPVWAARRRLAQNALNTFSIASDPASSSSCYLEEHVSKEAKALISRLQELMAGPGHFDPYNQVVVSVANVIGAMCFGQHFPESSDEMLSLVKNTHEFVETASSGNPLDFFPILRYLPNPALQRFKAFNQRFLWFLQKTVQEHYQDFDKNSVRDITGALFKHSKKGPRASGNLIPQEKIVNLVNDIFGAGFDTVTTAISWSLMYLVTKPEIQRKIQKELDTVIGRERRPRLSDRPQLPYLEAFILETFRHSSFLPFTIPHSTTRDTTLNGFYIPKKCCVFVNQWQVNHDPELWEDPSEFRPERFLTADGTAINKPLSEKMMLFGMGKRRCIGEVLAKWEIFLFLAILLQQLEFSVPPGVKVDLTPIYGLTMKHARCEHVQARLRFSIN
Glucocorticoid receptor (Homo sapiens), sequence (P04150 whole entry, looked up, the tested form may be a part): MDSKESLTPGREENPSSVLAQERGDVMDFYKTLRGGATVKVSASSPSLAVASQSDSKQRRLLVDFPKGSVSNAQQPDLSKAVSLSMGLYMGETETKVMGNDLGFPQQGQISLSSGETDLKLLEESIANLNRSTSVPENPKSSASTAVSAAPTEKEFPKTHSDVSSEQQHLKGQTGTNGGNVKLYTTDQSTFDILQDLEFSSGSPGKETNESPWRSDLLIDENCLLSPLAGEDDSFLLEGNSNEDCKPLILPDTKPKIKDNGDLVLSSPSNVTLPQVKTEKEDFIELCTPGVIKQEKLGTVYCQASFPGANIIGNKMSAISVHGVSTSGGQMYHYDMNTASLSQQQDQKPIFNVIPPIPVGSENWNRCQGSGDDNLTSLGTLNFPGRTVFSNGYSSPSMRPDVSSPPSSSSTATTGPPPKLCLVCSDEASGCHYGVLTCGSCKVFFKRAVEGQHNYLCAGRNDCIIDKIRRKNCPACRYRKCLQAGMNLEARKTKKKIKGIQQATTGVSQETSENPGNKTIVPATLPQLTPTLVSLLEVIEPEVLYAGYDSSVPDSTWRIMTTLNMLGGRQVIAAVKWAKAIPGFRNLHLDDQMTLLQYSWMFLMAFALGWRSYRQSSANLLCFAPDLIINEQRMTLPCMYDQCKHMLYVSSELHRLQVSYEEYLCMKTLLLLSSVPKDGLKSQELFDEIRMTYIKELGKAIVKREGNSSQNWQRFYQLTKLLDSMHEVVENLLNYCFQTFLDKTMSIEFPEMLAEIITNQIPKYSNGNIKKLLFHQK
Guanine nucleotide-binding protein G(i) subunit alpha-1 (Homo sapiens), sequence (P63096 whole entry, looked up): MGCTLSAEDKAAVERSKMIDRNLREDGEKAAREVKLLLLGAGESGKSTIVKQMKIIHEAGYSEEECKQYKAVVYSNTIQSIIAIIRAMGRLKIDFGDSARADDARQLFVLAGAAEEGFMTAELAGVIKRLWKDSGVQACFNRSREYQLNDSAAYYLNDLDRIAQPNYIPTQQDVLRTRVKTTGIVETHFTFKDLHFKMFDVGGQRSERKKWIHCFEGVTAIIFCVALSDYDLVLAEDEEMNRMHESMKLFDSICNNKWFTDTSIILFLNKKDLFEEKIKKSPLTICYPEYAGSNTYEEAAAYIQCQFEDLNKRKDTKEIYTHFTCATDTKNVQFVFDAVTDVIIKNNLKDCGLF
Cytochrome P450 2D6 (Homo sapiens), sequence (P10635 whole entry, looked up): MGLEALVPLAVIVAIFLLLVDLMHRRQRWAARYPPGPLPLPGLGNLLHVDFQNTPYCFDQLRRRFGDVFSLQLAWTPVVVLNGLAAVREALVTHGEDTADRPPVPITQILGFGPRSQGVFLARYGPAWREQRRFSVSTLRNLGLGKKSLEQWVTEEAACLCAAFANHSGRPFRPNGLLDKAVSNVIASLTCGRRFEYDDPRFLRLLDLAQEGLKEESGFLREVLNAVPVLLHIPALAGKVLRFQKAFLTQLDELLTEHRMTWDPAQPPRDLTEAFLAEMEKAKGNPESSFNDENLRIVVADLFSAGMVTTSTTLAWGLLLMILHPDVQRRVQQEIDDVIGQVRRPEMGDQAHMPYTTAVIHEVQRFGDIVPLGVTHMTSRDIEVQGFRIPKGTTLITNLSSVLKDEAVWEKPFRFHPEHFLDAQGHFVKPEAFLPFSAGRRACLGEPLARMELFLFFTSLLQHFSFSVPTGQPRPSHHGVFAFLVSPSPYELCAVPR
Pyruvate kinase PKM (Homo sapiens), sequence (P14618 whole entry, looked up): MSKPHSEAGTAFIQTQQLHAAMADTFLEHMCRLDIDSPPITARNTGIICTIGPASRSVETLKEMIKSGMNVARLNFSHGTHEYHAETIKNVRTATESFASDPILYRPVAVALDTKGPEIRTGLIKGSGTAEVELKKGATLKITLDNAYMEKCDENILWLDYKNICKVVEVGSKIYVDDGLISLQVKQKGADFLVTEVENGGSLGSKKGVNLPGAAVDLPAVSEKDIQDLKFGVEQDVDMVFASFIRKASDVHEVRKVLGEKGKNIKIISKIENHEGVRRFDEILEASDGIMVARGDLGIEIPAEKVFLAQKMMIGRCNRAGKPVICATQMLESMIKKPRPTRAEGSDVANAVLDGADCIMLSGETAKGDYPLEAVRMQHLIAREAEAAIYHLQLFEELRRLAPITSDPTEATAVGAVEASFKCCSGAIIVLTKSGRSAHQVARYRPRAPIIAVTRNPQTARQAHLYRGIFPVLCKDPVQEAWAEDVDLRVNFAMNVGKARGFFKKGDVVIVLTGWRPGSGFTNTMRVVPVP
Cytochrome P450 3A4 (Homo sapiens), sequence (P08684 whole entry, looked up): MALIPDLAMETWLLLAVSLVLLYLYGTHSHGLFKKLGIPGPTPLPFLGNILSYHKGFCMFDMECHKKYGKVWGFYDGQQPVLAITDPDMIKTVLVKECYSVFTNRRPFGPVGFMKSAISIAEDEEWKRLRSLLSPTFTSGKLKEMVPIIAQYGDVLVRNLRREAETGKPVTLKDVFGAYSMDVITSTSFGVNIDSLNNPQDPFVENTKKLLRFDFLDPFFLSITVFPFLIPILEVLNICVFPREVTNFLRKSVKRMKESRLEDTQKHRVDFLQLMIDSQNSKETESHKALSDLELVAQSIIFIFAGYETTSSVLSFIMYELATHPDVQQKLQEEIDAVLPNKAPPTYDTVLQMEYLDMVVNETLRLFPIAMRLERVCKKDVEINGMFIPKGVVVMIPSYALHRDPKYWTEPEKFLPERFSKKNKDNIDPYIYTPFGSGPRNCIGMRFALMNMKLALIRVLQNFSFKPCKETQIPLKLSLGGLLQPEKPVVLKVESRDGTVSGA

COc1cc([C@@H](O)CO)ccc1OS(=O)(=O)O
inactive: activity change, negative = inhibition [1] 6.76% [at 38 µM] | Potency [2] | activity change, negative = inhibition [3] 4.87% [at 38 µM] | activity, negative = inhibition [4] 7.18% [at 38 µM] | Potency [5] > 46 µM | Potency [6] > 46 µM | Potency [7] | Potency [8] | outcome [9] | outcome [10] | outcome [11] | outcome [12] | outcome [13] | Potency [14]

COc1cc(Cl)c(CC(=O)c2c[nH]c3ccccc23)cc1OC
active: Potency [2] 1 µM
inactive: activity change, negative = inhibition [1] -19.9% | activity change, negative = inhibition [3] 26.5% | activity, negative = inhibition [4] -15.8% | Potency [5] > 46 µM | Potency [6] > 9.22 µM | Potency [7] | Potency [8] | Potency [15]

O=C(O)CCCCCC[C@@H]1C(=O)NC(=O)N1CC[C@@H](O)C1CCCCC1
inactive: activity change, negative = inhibition [1] -8.86% [at 38 µM] | Potency [2] | activity change, negative = inhibition [3] -9.7% [at 38 µM] | activity, negative = inhibition [4] 3.65% [at 38 µM] | Potency [5] > 46 µM | Potency [6] > 46 µM | Potency [7] | Potency [8] | Potency [16] | Potency [17]

NC(N)=Nc1nc2ccc([N+](=O)[O-])cc2[nH]1
inactive: activity change, negative = inhibition [1] 0.0978% | activity change, negative = inhibition [3] 0.0962% | activity, negative = inhibition [4] 9.75% | Potency [5] > 46 µM | Potency [6] > 9.22 µM | Potency [7] | Potency [8]
active: Potency [2] 3.16 µM | Potency [15] 3.16 µM

Cc1ccccc1/C=C\C1=NCCN1
inactive: activity change, negative = inhibition [1] -3.38% [at 38 µM] | activity change, negative = inhibition [3] -1.9% [at 38 µM] | activity, negative = inhibition [4] 5.08% [at 38 µM] | Potency [5] > 46 µM | Potency [6] > 46 µM | Potency [7] | Potency [8] | outcome [9] | Potency [18] | outcome [11] | outcome [12] | outcome [13] | Potency [14]
active: Potency [2] 6.31 µM

C=C1CC[C@H](O)C/C1=C/C=C1\CCC[C@]2(C)[C@H]1CC[C@H]2[C@@H](C)CCCC(C)C
inactive: activity change, negative = inhibition [1] -6.4% [at 17.2 µM] | Potency [2] | activity change, negative = inhibition [3] 8.22% [at 17.2 µM] | activity, negative = inhibition [4] -9.36% [at 17.2 µM] | Potency [5] > 20.6 µM | Potency [6] > 20.6 µM | Potency [7] | Potency [8]

COc1ccc2c(c1)CCC1C2CC[C@]2(C)[C@H](NCCCCCCN3C(=O)C=CC3=O)CC[C@@H]12 (some centres not stated)
inactive: activity change, negative = inhibition [1] -7.36% [at 38 µM] | Potency [2] | activity change, negative = inhibition [3] 12.6% [at 38 µM] | activity, negative = inhibition [4] 1% [at 38 µM] | Potency [5] > 46 µM | Potency [6] > 46 µM | Potency [7] | Potency [8] | outcome [9] | outcome [11] | outcome [12] | outcome [13] | Potency [14]

N[C@H](Cc1ccc(O)c(I)c1)C(=O)O
inactive: activity change, negative = inhibition [1] 6.16% [at 38 µM] | Potency [2] | activity change, negative = inhibition [3] 8.86% [at 38 µM] | activity, negative = inhibition [4] -3.36% [at 38 µM] | Potency [5] > 46 µM | Potency [6] > 46 µM | Potency [7] | Potency [8] | Potency [16] | Potency [17]

Cc1cnc(CNc2nc(-c3cccnc3)nc3ccccc23)cn1
inactive: activity change, negative = inhibition [1] -11.8% | activity change, negative = inhibition [3] 0.457% | activity, negative = inhibition [4] -9.76% | Potency [5] > 46 µM | Potency [6] > 46 µM | Potency [7] | Potency [8] | Potency [15]
active: Potency [2] 2.51 µM

OC[C@@H]1O[C@@H](n2cnc3c(NC4CCCC4)ncnc32)[C@@H](O)[C@H]1O
inactive: activity change, negative = inhibition [1] -0.201% [at 38 µM] | Potency [2] | activity change, negative = inhibition [3] 1.91% [at 38 µM] | activity, negative = inhibition [4] 12.2% [at 38 µM] | Potency [5] > 46 µM | Potency [6] > 46 µM | Potency [7] | Potency [8] | outcome [9] | outcome [10] | outcome [11] | outcome [12] | outcome [13] | Potency [14]

C[N+]1(CCC(=O)c2ccco2)CC2CCC(CC2)C1 (configuration not stated)
inactive: activity change, negative = inhibition [1] 6.86% | Potency [2] | activity change, negative = inhibition [3] 7.5% | activity, negative = inhibition [4] 1.18% | Potency [5] > 46 µM | Potency [6] > 9.22 µM | Potency [7] | Potency [8] | Potency [16]

O=C(N/N=C\c1ccc2c(c1)CCC2)c1ccccc1O
inactive: activity change, negative = inhibition [1] -5.97% | activity change, negative = inhibition [3] 20.6% | activity, negative = inhibition [4] -2.26% | Potency [5] > 46 µM | Potency [6] > 9.22 µM | Potency [7] | Potency [8]
active: Potency [2] 2 µM

O=C(O)/C=C\[C@H](O)c1ccc(Cl)cc1
inactive: activity change, negative = inhibition [1] 1.29% [at 38 µM] | Potency [2] | activity change, negative = inhibition [3] 8.91% [at 38 µM] | activity, negative = inhibition [4] -1.2% [at 38 µM] | Potency [5] > 46 µM | Potency [6] > 46 µM | Potency [7] | outcome [9] | Potency [19] | outcome [10] | Potency [20] | outcome [11] | outcome [12] | outcome [13] | Potency [14]
